# Tau fibril ThT: blocks human tau fibril formation measured by thioflavin T; 270,000 compounds, 2.1% hits; P10636; Potency, µM (titrated, usually from 57.4 µM), for the others: at the highest dose activity, negative = inhibition, most hits filed as inhibitors; recombinant tau K18 P301L, heparin-induced fibrillization, ThT fluorescence; note: nearly all actives have a fitted effect of over 55% in size
# Target sequence (P10636 561-689 P618L limits assumed): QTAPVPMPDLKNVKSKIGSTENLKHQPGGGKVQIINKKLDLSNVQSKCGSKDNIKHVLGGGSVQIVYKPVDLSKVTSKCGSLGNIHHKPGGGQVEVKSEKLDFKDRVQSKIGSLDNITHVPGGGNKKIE
#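 Fibril formation assay: tau K18 P301L at 15 uM with trace Alexa 594 label, heparin inducer 20 uM, pH 7 sodium acetate buffer, 37 C for 6 hr; endpoint ThT signal.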
# Tau fluor cs: counter-screen for tau fibril formation inhibitors | Potency, µM (highest dose often 57.7 µM), without a hit: top-dose activity change, negative = decrease | AID 1463 | tau K18 P301L Alexa594 fluorescence, heparin fibrillization | 280,000 compounds, 0.93% hits; note: nearly all actives have a fitted effect of over 55% in size
#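 Human tau K18 P301L (15 uM unlabeled, 0.24 uM Alexa 594-labeled) in 100 mM sodium acetate pH 7 with 20 uM heparin, 6 hr at 37 C. ThT 30 uM added, 1 hr ambient; Alexa 594 FP and total fluorescence read at 555/632 nm.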
# TexasRed fluor: Texas Red fluorescence interference in TRb-SRC2 counter-screen; TRb/SRC2 Texas Red total fluorescence interference; 280,000 compounds, 0.29% hits; Potency, µM (highest dose often 106 µM), inactives show at the top dose fluorescence change, negative = quenching; active = well fitted curve in either direction with a large enough effect; inconclusive = small, poorly fitted or top-dose-only effect
#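 Flags fluorescent or light-absorbing compounds by total fluorescence, S + 2P, at 555 nm excitation and 632 nm emission. Mixture: 20 nM Texas Red SRC2 peptide, 0.6 uM human TRb LBD, 1 uM T3, 5% DMSO; compound exposure 5 h at ambient temperature.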
# TRb SRC2 PPI: disrupts binding of human TR beta to SRC2; Potency, µM (highest dose often 106 µM), without a hit: at the top dose activity change, negative = inhibition, actives largely listed as inhibitors; TRbeta-SRC2 peptide binding, fluorescence polarization; receptor liganded with 1 µM T3; 280,000 compounds, 0.065% hits;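 note: plate controls were bound peptide for no effect and peptide without receptor for full effect; nearly all actives have a fitted effect of over 50% in size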
# Target sequence (P10828 whole entry, looked up): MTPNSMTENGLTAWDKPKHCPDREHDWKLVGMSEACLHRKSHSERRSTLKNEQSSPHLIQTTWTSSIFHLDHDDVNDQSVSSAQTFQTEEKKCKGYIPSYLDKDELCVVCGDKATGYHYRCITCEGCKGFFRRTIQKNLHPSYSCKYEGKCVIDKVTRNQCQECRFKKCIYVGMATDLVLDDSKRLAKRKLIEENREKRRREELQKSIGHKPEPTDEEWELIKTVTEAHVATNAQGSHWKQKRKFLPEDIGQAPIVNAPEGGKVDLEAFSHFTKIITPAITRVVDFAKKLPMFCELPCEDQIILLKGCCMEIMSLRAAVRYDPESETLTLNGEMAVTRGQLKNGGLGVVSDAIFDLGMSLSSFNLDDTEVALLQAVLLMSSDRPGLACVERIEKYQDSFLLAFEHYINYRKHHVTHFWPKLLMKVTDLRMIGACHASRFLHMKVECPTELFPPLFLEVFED
#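 Compounds were added to 0.6 uM TRb ligand-binding domain and 20 nM Texas Red-labeled SRC2 peptide in Tris buffer containing 1 uM T3, incubated 5 hr at ambient temperature, then read by fluorescence polarization.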
# Tau FP inhib: blocks human tau fibril formation measured by polarization; P10636; K18 P301L tau heparin fibrillization, Alexa594 FP, 6 h; Potency, µM (doses to about 57.7 µM), for inactives: top-dose activity, negative = inhibition, usual class: inhibitors; 280,000 compounds, 0.39% hits; AID 1468; note: nearly all actives have a fitted effect of over 55% in size
#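 Human tau K18 […] P301L fragment, 15 uM unlabeled plus 0.24 uM Alexa 594-labeled tau (final), with compound and 20 uM heparin in 100 mM sodium acetate pH 7; 6 hr at 37 C, then Alexa 594 FP read.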
# Starred values were filed as active, the others as inactive; ? = inconclusive; [ ] = another dose, or the depositor's remark. Shown are actives, neighbours in structure and some others; about 3.1% of the full set was active somewhere. Unless noted, calls come from the whole dose curve; as a rule, active = well fitted curve in the direction sought with a large enough effect; inconclusive = small, poorly fitted or top-dose-only effect, or another doubt; inactive = no such curve, though single readings can be large; an effect the other way counts as inactive or inconclusive. Unless noted, % is set by controls: 0 for no effect and ±100 for the full control effect; potency is the fitted concentration of half-maximal effect.
SMILES,Tau fibril ThT,Tau fluor cs,TexasRed fluor,TRb SRC2 PPI,Tau FP inhib
Cc1ccc2nc(/C(C#N)=C\c3ccc(N4CCOCC4)o3)[nH]c2c1,13µM*,?,-4%,-20%,?
CCOC(=O)c1cc2n(c1/N=C/N(C)C)-c1ccccc1C2=O,25µM*,?,1%,6%,25µM*
CC(C)(C)OC(=O)N1CCC(c2c(C(=O)N3CCN(Cc4ccccc4)CC3)cnn2-c2cccc(Cl)c2)CC1,-14%,-7%,-8%,5%,-1%
CCOc1ccc(NC(=S)NCc2ccc3[nH]c(C)cc3c2)cc1,?,20µM*[quencher],-1%,-1%,?
COc1ccc(O)c(/C=N/NC(=S)Nc2cccc(S(=O)(=O)N(C)C)c2)c1,?,?,-3%[53 µM],1%[53 µM],?
COc1ccc2c(c1)c(CC(=O)OCC(N)=O)c(C)n2C(=O)c1ccc(Cl)cc1,-4%,-18%,-2%,3%,-9%
COc1ccc(NC(=O)CN2C(=O)CC(c3ccc(C)c(C)c3)=Nc3ccccc32)cc1OC,?,25µM*[quencher],-4%,3%,-1%
Cc1ccc(CNC(=O)c2ccc3c(=O)[nH]c4c(C(=O)NCC5CCCO5)sc(=S)n4c3c2)cc1 (configuration not stated),8.9µM*,?,-12%,6%,-3%
C=CCN1C(=O)N/C(=C/c2ccc(C)o2)C1=O,25µM*,-13%,16%,-27%,?
CCc1ccc2c(O)c3c(cc2c1C(=O)OC)C(=O)c1c(O)ccc(O)c1C3=O,3.2µM*,?,19%,9%,?
COc1cc(NC(=O)Nc2cccc(Cl)c2)c(OC)cc1NC(=O)CN1CCCCC1,?,8.9µM*[quencher],-6%,-4%,?
Cc1cnc2c(c1SCC(=O)NCc1ccccc1Cl)c(=O)n(C)c(=O)n2C,5%,13%,-2%,-3%,3%
O=C(NC1CCCC1)c1sc(=S)n2c1[nH]c(=O)c1ccccc12,16µM*,?,-7%,6%,11%
COc1ccc(C(=O)OCC(=O)N2CCCC2=O)c(OC)c1,-8%,-5%,2%,0%,0%
Cc1cccc(CNc2cc(-c3ccc(N(C)C)cc3)ncn2)c1,?,?,-1%,-4%,?
Clc1ccc(/C=N/NC2=Nc3cccc4cccc2c34)cc1,2.8µM*,-23%,3%,-3%,12%
O=C(Nc1ccc(O)cc1)/C(=C\C=C\c1ccccc1)NC(=O)c1ccccc1,?,18µM*[quencher],-3%,1%,-6%
CCCN(CCC)C(=O)CSc1nc2sc3c(c2c(=O)n1-c1ccccc1)CCN(C(C)=O)C3,-13%,-3%,1%,-1%,-1%
O=C(CNc1cccc2ccccc12)N/N=C/C=C/c1ccco1,?,16µM*[quencher],-1%,4%,10%
COc1cc(Nc2ccccn2)cc(C(=O)Nc2cccc(C(F)(F)F)c2)c1,-17%,14µM*[quencher],-3%,-7%,-13%
CC1CCC(N2CC(=O)N(C3CCCC3)C(c3ccc(Cl)cc3)C2=O)CC1 (configuration not stated),-3%,-9%,-1%,-2%,-14%
Cc1ccccc1NC(=S)NCc1ccc2[nH]c3c(c2c1)CCCC3,0%,-1%,-1%,2%,-1%
CCOC(=O)c1c(C)n(OC)c2ccc3c(no[n+]3[O-])c12,-10%,-9%,0%,0%,-6%
O=C(Cc1ccc([N+](=O)[O-])cc1)Nc1cc(C(F)(F)F)cc(C(F)(F)F)c1,-2%,-18%,-2%,2%,-11%
Cc1ccc2oc(=O)n(CCCOc3ccccc3C)c2c1,?,-23%,4%,-2%,3%
SMILES,Tau fibril ThT,Tau fluor cs,TexasRed fluor,TRb SRC2 PPI,Tau FP inhib
O=C(c1ccc2c(c1)OCO2)c1cn(Cc2ccc(Cl)cc2)c2ccc(F)cc2c1=O,-4%,-10%,-5%,2%,-4%
Clc1ccc(/C=N/Nc2nc(Cl)nc3ccccc23)cc1,?,?,-2%,2%,8%
O=C(COc1ccccc1F)Nc1nnc(S(=O)(=O)N2CCCCCC2)s1,14µM*,-13%,5%,-11%,-4%
CC(=O)Nc1ccc(C2NC(C(=O)O)CCC2C)cc1 (configuration not stated),-4%[11.5 µM],-7%[11.6 µM],-8%[11.2 µM],7%[11.2 µM],-3%[11.6 µM]
O=C(CSc1nnc(SCc2ccccc2)s1)N/N=C/C=C/c1ccco1,?,-21%,?,-1%,?
CCOc1ccccc1NC(=O)C1CCCN1S(=O)(=O)c1ccc2nc(-c3ccccc3)[nH]c2c1 (configuration not stated),4%,10µM*[quencher],-2%,5%,?
COCCNC(=O)CCN1C(=O)c2cccnc2Oc2ccc(C)cc21,-2%,-1%,2%,2%,1%
CCOc1c(Cl)cc(CNc2ccc(N3CCCC3)cc2)cc1OC,3.2µM*,?,11%,?,7.9µM*
CC1(OC(=O)c2ccc(Cl)nc2)C(=O)C=C2C=C(C3CC3)OC=C2C1=O (configuration not stated),-15%,-11%,10%,-9%,-5%
CCOc1ccc(NC(=S)NN(C)C(=S)Nc2ccc(OCC)cc2)cc1,?,18µM*[quencher],-4%,-7%,14%
O=C(NCCSc1c(-c2ccc(Br)cc2)[nH]c2ccccc12)c1ccc(S(=O)(=O)N2CCOCC2)cc1,-4%,4.5µM*[quencher],0%,-2%,-14%
CCN1C(=O)/C(=C2/C=CC=CN2C)SC1=S,?,-10%,-4%,7%,-3%
CCN(CC)c1ccc(NC(=O)c2sc3ccccc3c2Cl)cc1,0.89µM*,?,-4%,0%,2%
COc1ccc(NC(=O)/C(Cl)=C(/Cl)S(=O)(=O)Cc2ccccc2)cn1,7.1µM*,-24%,1%,-2%,?
CC(C)n1c(O)c(/C=C2\C=NN=C2c2ccccc2)sc1=S,-11%,?,0%,3%,14µM*
CCn1c(SC(C)C)nnc1-c1cc(-c2ccccc2)sc1N,13µM*,?,0%,1%,-11%
Oc1ccccc1-c1nc(-c2cccs2)c(-c2cccs2)[nH]1,14µM*,4.5µM*[quencher],-2%,4%,?
CC1CCN(S(=O)(=O)c2cn(CC(=O)Nc3cccc(C(F)(F)F)c3)c(=O)c3ccccc23)CC1,4%,?,-1%,1%,?
